Growth data for 13 compounds are collected here from PubChem BioAssay (NCI).

This is part of a sample that, as a whole, favours compounds with a hit. Of some 83,000 tested, about 20% had one in any assay.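 Cell lines were cultured in 96-well plates, exposed to a single compound concentration, and assessed for percent growth 48 hours later.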 Values without a mark were called inactive. Calls of active or inactive are those of the source. How the source made its calls: active means growth percent below 10; inactive means the rest.

The assay relates to MDA-MB-468 breast. Briefly: NCI-60 one-dose screen, 48 h (100 = growth as untreated, 0 = no growth, -100 = all killed). The settings on record: 10 µM unless noted.
Turning to `CNC(=O)c1cc(Oc2cccc3nc(Nc4ccc(F)c(Cl)c4)ccc23)ccn1`, the growth was 6.51% (active).

For `N#Cc1c(-c2cccs2)cc(-c2cnccn2)nc1SCC(=O)N/N=C/c1ccccc1`, the growth is 9.18% (active).

Consider `COc1cc(OC)cc(C(=O)C[n+]2cccc3cc[nH]c32)c1`, for which the growth is 90.9%.

On to `C=C1CC[C@@H]2[C@]3(C)COC(c4ccccc4)O[C@@H]3CC[C@@]2(C)[C@@H]1C/C=C1/C(=O)OC[C@H]1O` (stereo partly drawn), for which the growth is 91.4%.

Take `COc1ccc(-c2nc(-c3ccccc3OCc3ccccc3OC)nc(C)c2C(C)=O)cc1`: the growth is 72%.

With `N#C/C(=C/c1ccc(O)c([N+](=O)[O-])c1)c1nc(-c2ccc([N+](=O)[O-])cc2)cs1`, the growth is 14.3%.

Take `O=C(CNc1nc(-c2cccc([N+](=O)[O-])c2)cs1)Nc1cccc([N+](=O)[O-])c1`: the growth was 14.3%.

For the compound `CN(Cc1cnc2nc(N)nc(N)c2n1)c1ccc(C(=O)NC(CCC(=O)O)C(=O)O)cc1` (stereo not drawn), the growth was 6.99% (active).

`O=C(Nc1ccc(Nc2ccncc2)cc1)c1ccc(Nc2ccnc3ccc([N+](=O)[O-])cc23)cc1`: the growth was 83.4%.

Take `CCOC(=O)Nc1ccc2c(c1)/C(=N\NC(=S)NC)c1ccccc1-2`: the growth is 86.8%.

`COc1c(C)cnc(CSc2nc(-c3ccc(C)cc3)cn2-c2ccc(Cl)cc2)c1C`: the growth is 114%.

In the case of `COc1ccc(NC(=O)Nc2ccc3c(ccn3C(=O)c3cccc(F)c3)c2)cc1`, the growth was 86.6%.

For `Cc1ccc(C(=O)Nc2ccc(CNCCN3CCOCC3)c(C(F)(F)F)c2)cc1C#Cc1cnc2cccnn12`, the growth was -21% (active).
